Assay results: PubChem BioAssay (EPA / NIEHS)
Records with an inconclusive call do not appear. Activity calls are given as the source filed them. Rule for the calls, unless noted: active = hit-call score of the fitted dose curve at least 0.9, where 1 is the maximum; inconclusive = response in the unintended direction; inactive = score below 0.9.

Experiments:
[1] = TOX21_p53_BLA_p2_viability: Viability Assessment in the Tox21 HCT-116 p53 Agonism Beta-lactamase Assay, Phase 2 (AID 2283591);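 note: compound exposure lasted 16 h at 37 °C; actives lower the ATP signal meaning cytotoxicity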
How it was run: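 HCT116 p53-bla cells, 4000/well, dosed after 5 h plating (217-fold dilution of DMSO stocks) and incubated 16 h at 37C. Viability taken as cellular ATP by CellTiter-Glo luminescence after 30 min RT; signal loss marks cytotoxicity.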

[2] = target: Cellular tumor antigen p53 (Homo sapiens) (UniProt P04637); assay: TOX21_p53_BLA_p2_ratio: Tox21 HCT-116 p53 Agonism Beta-lactamase Assay, Ratio, Phase 2 (AID 2283592)
Cellular tumor antigen p53 (Homo sapiens), sequence (P04637 whole entry, looked up): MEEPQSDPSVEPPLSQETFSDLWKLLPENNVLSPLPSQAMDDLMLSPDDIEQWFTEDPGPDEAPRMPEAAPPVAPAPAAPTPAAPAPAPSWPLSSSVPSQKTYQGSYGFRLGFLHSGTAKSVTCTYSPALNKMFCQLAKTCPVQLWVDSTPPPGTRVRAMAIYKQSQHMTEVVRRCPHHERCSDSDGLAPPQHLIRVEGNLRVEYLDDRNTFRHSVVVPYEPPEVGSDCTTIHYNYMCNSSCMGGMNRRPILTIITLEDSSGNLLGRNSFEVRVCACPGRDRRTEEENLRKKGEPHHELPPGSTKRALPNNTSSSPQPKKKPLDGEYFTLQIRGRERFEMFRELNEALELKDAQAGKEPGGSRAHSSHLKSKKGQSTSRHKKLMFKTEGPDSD
How it was run: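 Human colon HCT116 cells with an inducible p53 beta-lactamase reporter are exposed to test chemicals for 16 h at 37C. Reporter induction is read as the 460/530 nm emission ratio after CCF4-AM loading, normalized to DMSO.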

[3] = TOX21_p53_BLA_p3_viability: Viability Assessment in the Tox21 HCT-116 p53 Agonism Beta-lactamase Assay, Phase 3 (AID 2283593);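 note: cells exposed to compound for 16 h before reading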
How it was run: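 HCT116 cells, 4000/well, dosed 5 h after plating by pin transfer (217-fold dilution from DMSO stock) and incubated 16 h at 37C, 5% CO2. Viability read as ATP luminescence with CellTiter-Glo after 30 min at room temperature.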

[4] = target: Cellular tumor antigen p53 (Homo sapiens) (UniProt P04637); assay: TOX21_p53_BLA_p3_ratio: Tox21 HCT-116 p53 Agonism Beta-lactamase Assay, Ratio, Phase 3 (AID 2283596)
How it was run: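 HCT116 p53-bla cells (4000/well) given compound in DMSO (217-fold dilution) after 5 h, incubated 16 h at 37C. CCF4-AM substrate 2 h at room temperature; 460/530 nm emission ratio, gain fitted against DMSO.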

[5] = TOX21_p53_BLA_p4_viability: Viability Assessment in the Tox21 HCT-116 p53 Agonism Beta-lactamase Assay, Phase 4 (AID 2283597);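 note: hits lower the luminescence signal meaning cytotoxicity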
How it was run: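 Luminescent ATP readout (CellTiter-Glo, 30 min, room temperature) in the same wells as the p53 bla ratio. HCT116 cells were treated for 16 h at 37C with DMSO-dissolved compounds.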

[6] = TOX21_p53_BLA_p5_viability: Viability Assessment in the Tox21 HCT-116 p53 Agonism Beta-lactamase Assay, Phase 5 (AID 2283600)
How it was run: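 Seeded cells (4000/well) settle 5 h before compound addition. Plates then incubate 16 h at 37C, receive FRET substrate for 2 h, and finally CellTiter-Glo, with luminescence measured after a 30 min room-temperature incubation.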

[7] = target: Cellular tumor antigen p53 (Homo sapiens) (UniProt P04637); assay: TOX21_p53_BLA_p4_ratio: Tox21 HCT-116 p53 Agonism Beta-lactamase Assay, Ratio, Phase 4 (AID 2283601)
How it was run: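 HCT-116 p53 beta-lactamase reporter cells (4000/well) preincubated 5 h, then compound (217-fold dilution of DMSO stock) for 16 h at 37C. CCF4-AM substrate added 2 h at room temperature; 460/530 nm emission ratio fitted upward versus DMSO.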

[8] = target: Cellular tumor antigen p53 (Homo sapiens) (UniProt P04637); assay: TOX21_p53_BLA_p5_ratio: Tox21 HCT-116 p53 Agonism Beta-lactamase Assay, Ratio, Phase 5 (AID 2283599)
How it was run: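 HCT-116 p53-bla cells (4000/well) plated 5 h, dosed with compound (217-fold DMSO dilution) for 16 h at 37 C; CCF4-AM substrate 2 h at room temperature. Activity is the 460/530 nm emission ratio (405 nm excitation), fitted in gain-of-signal direction versus DMSO.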

[9] = CCTE_Harrill_HTTr_Viability_MCF7: CCTE's 6-hour Cell Viability Assessment for the High-Throughput Transcriptomics (HTTr) Platform, in MCF-7 cells cultured in DMEM + 10% fetal bovine serum, Harrill Lab (AID 2284010; active = hit-call score of the fitted dose curve at least 0.9, where 1 is the maximum; inactive = score below 0.9)
How it was run: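 Membrane integrity was scored by high-content imaging of propidium iodide dye exclusion after a 6 h exposure across an eight-point dilution series. Data were fitted bidirectionally relative to DMSO as negative control and baseline.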

[10] = CCTE_Harrill_HTTr_Apoptosis_MCF7: CCTE's 6-hour Apoptosis Assessment for the High-Throughput Transcriptomics (HTTr) Platform, in MCF-7 cells cultured in DMEM + 10% fetal bovine serum, Harrill Lab (AID 2284011; active = hit-call score of the fitted dose curve at least 0.9, where 1 is the maximum; inactive = score below 0.9)
How it was run: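 Apoptosis in MCF-7 cells grown in DMEM with 10% fetal bovine serum was scored after a six hour exposure by high content imaging of caspase-3/7 activation (CellEvent Caspase 3/7 Green), with DMSO serving as negative control and baseline.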

Measured: outcome

CN[C@@H]1[C@H](O)[C@H](NC)[C@H]2O[C@@]3(O)C(=O)C[C@@H](C)O[C@H]3O[C@@H]2[C@H]1O
not listed: [8] | [9] | [10]
inactive: all other assays above

C=CCNC(N)=S
not listed: [8] | [9] | [10]
inactive: all other assays above

Cc1nc2ccccn2c(=O)c1CCN1CCC(C(=O)c2ccc(F)cc2)CC1
not listed: [8] | [9] | [10]
inactive: all other assays above

OC(CN1CCC(Cc2ccc(F)cc2)CC1)c1ccc(Cl)cc1 (stereo not drawn)
not listed: [8] | [9] | [10]
inactive: all other assays above

Cc1ncc(CSSCc2cnc(C)c(O)c2CO)c(CO)c1O
not listed: [8] | [9] | [10]
inactive: all other assays above

COC(=O)c1ccc(C(=O)O)cc1
not listed: [8] | [9] | [10]
inactive: all other assays above

CCCCCCCCS(=O)(=O)Cl
not listed: [8] | [9] | [10]
inactive: all other assays above

O=S(=O)(O)CC(S)CS (stereo not drawn)
not listed: [8] | [9] | [10]
inactive: all other assays above

C[N+]1(C)[C@@H]2CC(OC(=O)C(O)(c3cccs3)c3cccs3)C[C@H]1[C@@H]1O[C@@H]12 (stereo partly drawn)
inactive: [1] | [2] | [3] | [4] | [5] | [7]

CCN(CC)CCOC(=O)c1cccnc1
inactive: [1] | [2] | [3] | [4] | [8] | [6]

Nc1cc(-c2ccncc2)c[nH]c1=O
not listed: [8]
inactive: all other assays above

COC(=O)c1ccccc1Cl
inactive: [1] | [2] | [3] | [4] | [8] | [6]
